IL-1B inflam inh: qHTS for Inhibitors of Inflammasome Signaling: IL-1-beta AlphaLISA Primary Screen; activity change, % at 57.5 µM; THP-1 LPS/ATP IL-1B secretion, AlphaLISA, 16 h; active compounds read low; 360,000 tested, 4.7% active; in the data active = activity change below about -50%; inconclusive = mostly about -30% to -49%
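THP-1 cells pretreated 1 hr with compounds (up to 57.5 uM final), then stimulated with LPS (250 ng/mL final) plus ATP (1.25 mM final); secreted IL-1B measured by AlphaLISA after 16 hr, decreased signal indicating inhibition.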
KB-3-1 tox: qHTS assay for MDR1-selective chemotherapeutics: Primary screen using the parental adenocarcinoma cell KB-3-1; AID 1347075, 2019; KB-3-1 viability, CellTiter-Glo ATP luminescence, 72 h; Potency, µM (titrated, usually from 46.1 µM), usual class: cytotoxic; 400,000 tested, 1.4% active; also: nearly all actives have a fitted effect of over 60% in size
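KB-3-1 parental drug-naive adenocarcinoma cells in DMEM/10% FBS, incubated 72 h at 37 C with pin-transferred compounds across a concentration series. Viability by CellTiter-Glo luminescence; concentration-response curves fitted after normalization.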
HT1080 IDH1KD tx: qHTS for induction of synthetic lethality in tumor cells producing 2HG: qHTS for the HT-1080-IDH1KD cell line; HT-1080 IDH1 knockdown viability, ATP luminescence, 48 h; Potency, µM (highest dose often 46.1 µM), usual class: cytotoxic; 360,000 tested, 2% active
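IDH1KD HT-1080 cells, 750/well, RPMI + 5% FBS; compound pinned after 2 h settling; 48 h, 37 °C; CellTiter-Glo luminescence; % activity normalised to DMSO and no-cell wells; curves fitted, classed by r2 and efficacy.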
KB-V1 cytotox: qHTS assay for MDR1-selective chemotherapeutics: Primary screen using the drug-selected MDR subline cells KB-V1 | Potency, µM (highest dose often 46.1 µM), usual class: cytotoxic | AID 1347076, 2019 | 400,000 tested, 3.4% active | KB-V1 MDR cells viability, CellTiter-Glo, 72 h; also: nearly all actives have a fitted effect of over 60% in size
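Compound-treated KB-V1 multidrug-resistant cells, 72 h, 37 degrees C; viability by CellTiter-Glo. Fitted qHTS curves give the values.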
HT1080NT lethal: qHTS for induction of synthetic lethality in tumor cells producing 2HG: qHTS for the HT-1080-NT fibrosarcoma cell line. AID 686970, 2013. Potency, µM (titrated, usually from 46.1 µM), hits mostly cytotoxic. HT-1080-NT fibrosarcoma viability, CellTiter-Glo ATP luminescence, 48 h. 360,000 tested, 1.6% active;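 also: NT is the 2HG producing partner of a matched IDH1 knockdown line; nearly all actives have a fitted effect of over 55% in size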
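Viability of the 2HG-overproducing fibrosarcoma line after 48 hours of compound exposure at 37 degrees C was determined by luminescence with CellTiter-Glo, and concentration-effect curves were then fitted and categorized.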
Large screens that a line does not name were inactive. A selection: hits, their analogues and other compounds. The true share with any hit is near 8.8%. Unless noted, calls follow the shape of the dose curve; as a rule, active = well fitted curve in the direction sought with a large enough effect; inconclusive = small, poorly fitted or top-dose-only effect, or another doubt; inactive = no such curve, though single readings can be large; an effect the other way counts as inactive or inconclusive.

c1ccc2c(c1)sc[n+]2CCC1CCCCC1	none (no result: IL-1B inflam inh, HT1080 IDH1KD tx, HT1080NT lethal)
COc1ccc(C(OCC(O)CNCCc2ccc(S(N)(=O)=O)cc2)c2ccc(OC)cc2)cc1 (configuration not stated)	IL-1B inflam inh -67.5, HT1080 IDH1KD tx inconclusive, KB-V1 cytotox inconclusive
CN1CCN(c2ccc(NC(=O)c3cc4ccccc4o3)cc2)CC1	none
CCCCn1c(=O)n(Cc2cccc(F)c2)c(=O)c2c1ncn2Cc1ccco1	KB-V1 cytotox inconclusive
COc1ccccc1CNC(=O)c1ccc(N2CCCC2)c(NC(=O)NCc2ccc(F)cc2)c1	none (no result: IL-1B inflam inh, HT1080 IDH1KD tx, HT1080NT lethal)
CCc1c(-c2ccc(Cl)cc2)ncn1Cc1cccc(-c2ccccc2)c1	KB-3-1 tox inconclusive, HT1080 IDH1KD tx inconclusive, KB-V1 cytotox inconclusive, HT1080NT lethal inconclusive
CCOC(=O)CN1C(C(=O)c2ccccc2)=C(OC(=O)c2ccccc2)c2ccccc2S1(=O)=O	none (no result: IL-1B inflam inh, HT1080 IDH1KD tx, HT1080NT lethal)
Cc1c(NS(=O)(=O)c2cccs2)cccc1-c1nc2cccnc2s1	HT1080NT lethal inconclusive
NC(=O)c1ccc(-c2ccc(Br)cc2)o1	KB-3-1 tox 8.2µM, KB-V1 cytotox 8.2µM
COc1ccc(NC(=O)C(c2ccc(OC)cc2)n2c(=O)c(-c3cc4ccccc4[nH]3)nc3ccccc32)cc1 (configuration not stated)	HT1080NT lethal inconclusive
Cc1ccc(N=C2NC(=O)/C(=C/c3cccn3C)S2)cc1	KB-3-1 tox inconclusive, HT1080 IDH1KD tx 10.3µM, KB-V1 cytotox inconclusive
CCOC(=O)COn1c(=O)c(-c2ccco2)[n+]([O-])c2ccccc21	IL-1B inflam inh -69.0
CSC1=NC(C)(C)C=C(/C=C/c2c(Cl)cccc2Cl)N1	IL-1B inflam inh -97, HT1080 IDH1KD tx inconclusive
CC(C)(C)NC(=O)C(c1ccc(F)cc1)N(Cc1cccs1)C(=O)c1ccc(CN2CCOCC2)o1 (configuration not stated)	IL-1B inflam inh -52.7, KB-V1 cytotox inconclusive
CN(C)C(CNC(=O)c1ccc2c(=O)n(-c3ccccc3F)c(=S)[nH]c2c1)Cc1ccccc1 (configuration not stated)	none
Cc1nnc(N2CCN(c3cccc(C(F)(F)F)c3)CC2)c2c1nnn2Cc1ccccc1	KB-V1 cytotox inconclusive (no result: IL-1B inflam inh, HT1080 IDH1KD tx, HT1080NT lethal)
COc1cccc(Cn2c(NCC(C)C)nc3c2c(=O)n(C)c(=O)n3C)c1	HT1080 IDH1KD tx inconclusive, KB-V1 cytotox 3.3µM, HT1080NT lethal inconclusive
COc1ccc(C)cc1NC(=O)c1cc(C2CC2)nc2c1c(C)nn2C1CCS(=O)(=O)C1 (configuration not stated)	KB-V1 cytotox 4.6µM
CN(C)C(CNC(=O)c1ccc(Cl)c(S(=O)(=O)N2CCCCCC2)c1)c1ccccc1 (configuration not stated)	IL-1B inflam inh -59
Cc1cc(/C=C2\SC(=S)NC2=O)c(C)n1-c1cccc(O)c1	none
COc1ccc(C2Nc3ccccc3C(=O)N2Cc2ccccc2)cc1COc1ccc([N+](=O)[O-])c(C)c1 (configuration not stated)	none (no result: IL-1B inflam inh, HT1080 IDH1KD tx, HT1080NT lethal)
CCc1c(C)sc(NC(=O)CN2CCN(C(=O)c3ccco3)CC2)c1C(=O)OC	IL-1B inflam inh -79, HT1080 IDH1KD tx inconclusive, HT1080NT lethal inconclusive
O=C(/C=C/c1ccco1)NC(=S)Nc1cccc(-c2nc3ccccc3o2)c1	KB-3-1 tox inconclusive, HT1080 IDH1KD tx 5.8µM, KB-V1 cytotox 8.2µM, HT1080NT lethal 5.2µM
O=S(=O)(Cc1ccccc1)NCCc1cccc(Cl)c1	none
CCc1ccc(/C=N/NC(=O)c2cc(-c3cccc([N+](=O)[O-])c3)n[nH]2)cc1	KB-3-1 tox inconclusive, HT1080 IDH1KD tx 6.5µM, KB-V1 cytotox inconclusive, HT1080NT lethal 7.3µM
CCc1ccccc1NC(=O)C1CCN(c2nc3ccccc3[nH]2)CC1	none (no result: IL-1B inflam inh, HT1080 IDH1KD tx, HT1080NT lethal)
NNc1nc(-c2ccccc2)cc(-c2ccc(Br)cc2)n1	IL-1B inflam inh -56, KB-3-1 tox inconclusive, HT1080 IDH1KD tx inconclusive, KB-V1 cytotox inconclusive, HT1080NT lethal inconclusive
CC1(C(=O)NS(=O)(=O)c2ccccc2Cl)CCN1C(=O)CCC1CCCC1 (configuration not stated)	none
COCCNC(=O)Cc1c(C)c2c(cc(C)c3c(C(C)(C)C)coc32)oc1=O	KB-3-1 tox inconclusive, HT1080 IDH1KD tx 8.2µM, KB-V1 cytotox inconclusive, HT1080NT lethal 6.5µM
CCCc1cc(=O)[nH]c(Nc2cc(C)cc(C)c2)n1	KB-V1 cytotox inconclusive (no result: IL-1B inflam inh, HT1080 IDH1KD tx, HT1080NT lethal)
CC1Sc2ccc(S(=O)(=O)N3CCC(C(=O)NCC(C)c4ccccc4)CC3)cc2NC1=O (configuration not stated)	none
Cc1ccc(S(=O)(=O)N2C[C@H]3N(C(=O)OC(C)C)N(C(=O)OC(C)C)C[C@H](OC(=O)Nc4cccs4)[C@@]3(O)C2)cc1	IL-1B inflam inh -80.4
COc1ccc(NS(=O)(=O)c2ccc(N3CCOCC3)c(N)c2)cc1	KB-3-1 tox inconclusive, KB-V1 cytotox 18µM
O=C(NC(=O)c1ccccc1)OCCN1C(=O)c2ccccc2C1=O	HT1080 IDH1KD tx inconclusive
COc1cc(OC)c(OC)cc1/C=C1\CCC(C2CCCC2)C1=O (configuration not stated)	IL-1B inflam inh -50.7, KB-V1 cytotox inconclusive
Cc1ccc2c(c1)C(=O)C(=O)N2CCOc1ccccc1	KB-3-1 tox inconclusive, HT1080 IDH1KD tx 21µM, KB-V1 cytotox inconclusive, HT1080NT lethal 7.3µM
Cc1oc2c(c1C(=O)N1CCC(C)CC1)C(=O)c1ccccc1C2=O	KB-3-1 tox 21µM, HT1080 IDH1KD tx 23µM, KB-V1 cytotox 18µM, HT1080NT lethal 21µM
COc1cccc(C(NC(C)=O)c2nc(-c3cccc(O)c3)cs2)c1 (configuration not stated)	KB-3-1 tox inconclusive, KB-V1 cytotox inconclusive, HT1080NT lethal inconclusive
CC(=O)NC1=NN(C(C)=O)C(C)(c2ccc(C)o2)S1 (configuration not stated)	KB-V1 cytotox inconclusive
O=C(CN1CCN(C(c2ccccc2)c2ccccc2)CC1)NC(=O)NCc1ccco1	KB-V1 cytotox 2.3µM
NC(=O)Nc1ccc(C(=O)OCC(=O)Nc2ccc(Cl)cn2)cc1	none
CN1CCCC(CC2Oc3ccccc3Sc3ccccc32)C1 (configuration not stated)	IL-1B inflam inh -73, KB-3-1 tox inconclusive, HT1080 IDH1KD tx 21µM, KB-V1 cytotox inconclusive, HT1080NT lethal 15µM
CC(=O)N1c2ccc(Cl)cc2C2OCCC2C1c1ccco1 (configuration not stated)	none
CCCC[C@H](CN[C@@H](CNC)[C@H](C)CC)NCCC12CCC(CC1)C2	IL-1B inflam inh -67.6, KB-3-1 tox inconclusive, HT1080 IDH1KD tx inconclusive, HT1080NT lethal inconclusive
O=C(Nc1ccc(N2CCN(C(=O)c3ccccc3)CC2)cc1)c1cc2ccccc2o1	IL-1B inflam inh -97.0, KB-3-1 tox inconclusive, HT1080 IDH1KD tx inconclusive, KB-V1 cytotox inconclusive
Cc1cccc2cc(C#N)c(SCCN3CCCCC3)nc12	IL-1B inflam inh -59, HT1080 IDH1KD tx inconclusive, KB-V1 cytotox inconclusive, HT1080NT lethal inconclusive
CCc1nc(SCC(=O)c2ccccc2)c2ccccc2n1	IL-1B inflam inh inconclusive
COc1ccc(-c2cn3cccnc3n2)cc1Br	KB-3-1 tox inconclusive, KB-V1 cytotox inconclusive

Screens: PubChem BioAssay, National Center for Advancing Translational Sciences (NCATS)
